Drawing on PubChem BioAssay AID624255 (Broad Institute, 2012), this text covers inhibition for 58 compounds.

Several values for one entry are separate records, joined by “and”; a condition that tells them apart may be missing. Equal values may be shown once. In all, about 77,000 compounds went through this assay and about 4,600 (6%) were called active. Inconclusive results (about 1%) are left out.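 How the source made its calls: active means mean inhibition above about 93%, with at least 55% of replicates each passing it (limit read from the data, passing the limit was not always enough); inconclusive means only one of those two conditions holds; inactive means neither condition holds.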 The sample as a whole holds a higher share of actives than the screen did. A structure can be active in one record and inactive in another.

A short description of the assay: growth inhibition of T. cruzi in host fibroblasts – cell-based, beta-gal Tulahuen parasites, NIH3T3 host, luminescence, primary screen (AID 624255). The conditions noted are these: T. cruzi beta-gal in NIH3T3, GalScreen luminescence, 90 h; at 8.34 µM; stronger effect = higher value.
The term inhibition denotes the relative decrease from the control value, in per cent. With `N#C[C@H]1[C@H](c2ccc(C#Cc3ccc(F)cc3)cc2)[C@@H](CO)N1C(=O)C1CCCC1`, the inhibition was 92.9% (inactive).

As to `O=C(C[C@H]1CC[C@@H]2[C@H](COC[C@H](O)CN2S(=O)(=O)c2ccc(F)cc2)O1)NCCN1CCCCC1`, the inhibition is 7.58% (inactive).

`C[C@@H]1CN([C@H](C)CO)C(=O)c2cc(/C=C/c3ccccc3)cnc2O[C@@H]1CN(C)Cc1ccncc1`: the inhibition was 96.3% (active).

On to `CCC(=O)N(C)C[C@H]1Oc2cc(C#CC3CC3)ccc2S(=O)(=O)N([C@@H](C)CO)C[C@@H]1C`, for which the inhibition is 3.97% (inactive).

Turning to `CCCC#Cc1ccc([C@H]2[C@H](CO)N3CCCCN(S(=O)(=O)CC)C[C@@H]23)cc1`, the inhibition is 47.8% (inactive).

As to `N#C[C@@H]1[C@@H](c2ccccc2)[C@@H](CO)N1C(=O)c1cc(Cl)cc(Cl)c1`, the inhibition is 90.7% (inactive).

As to `CN1c2ccc(-c3ccc(F)cc3)cc2[C@@H]2[C@@H](CCN2C(=O)c2cccnc2)[C@H]1CO`, the inhibition is 84% (inactive).

In the case of `C[C@@H]1CCCCO[C@@H](CN(C)C(=O)NC2CCCCC2)[C@H](C)CN([C@@H](C)CO)C(=O)c2cc(NC(=O)Nc3ccc(F)cc3)ccc2O1`, the inhibition was 54.3% (inactive).

With `CO[C@H]1CN(C)C(=O)c2cc(NC(=O)Nc3cccc(F)c3)ccc2OC[C@H](C)N(C(C)=O)C[C@H]1C`, the inhibition is 26.3% (inactive).

As for `C[C@@H]1CCCCO[C@@H](CN(C)Cc2ccc3c(c2)OCO3)[C@@H](C)CN([C@@H](C)CO)C(=O)c2cc(NC(=O)Nc3ccccc3)ccc2O1`, the inhibition is 99.9% (active).

Regarding `CCNC[C@@H]1[C@@H](c2ccccc2)[C@@H](CO)N1C(=O)Cc1ccccn1`, the inhibition is 31.9% (inactive).

Regarding `CC(C)NC(=O)Nc1ccc2c(c1)C(=O)N([C@@H](C)CO)C[C@H](C)[C@H](CN(C)C(=O)Nc1ccc(F)cc1)OCCCC[C@@H](C)O2`, the inhibition was 10.6% (inactive).

For the compound `COc1cccc(S(=O)(=O)N2C[C@H](O)COC[C@H]3O[C@@H](CC(=O)N4CCN(c5ccccc5)CC4)CC[C@@H]32)c1`, the inhibition is 12.2% (inactive).

As for `O=C(NCC1CC1)[C@@H]1[C@@H](CO)[C@@H]2Cn3c(ccc(C4=CCCC4)c3=O)[C@H]1N2CCC(F)(F)F`, the inhibition was -0.412% (inactive).

`C[C@@H]1CCCCO[C@@H](CN(C)S(=O)(=O)c2ccc(F)cc2)[C@@H](C)CN([C@@H](C)CO)C(=O)c2cc(NS(=O)(=O)c3cccs3)ccc2O1`: the inhibition is 10.6% (inactive).

Regarding `COCC(=O)N(C)C[C@H]1Oc2cc(C#CC3CCCC3)ccc2S(=O)(=O)N([C@H](C)CO)C[C@@H]1C`, the inhibition was 22.9% (inactive).

Take `C[C@@H]1CN([C@H](C)CO)S(=O)(=O)c2ccc(-c3ccncc3)cc2O[C@@H]1CN(C)C(=O)Nc1ccc(C(F)(F)F)cc1`: the inhibition was 82.6% (inactive).

With `C[C@@H]1CN([C@@H](C)CO)C(=O)c2cc(C#CCN(C)C)cnc2O[C@H]1CN(C)S(=O)(=O)c1cn(C)cn1`, the inhibition was -8.13% (inactive).

Consider `CCCNC(=O)N1[C@@H]2c3ccc(-c4ccccc4OC)c(=O)n3C[C@H]1[C@H](CO)[C@H]2C(=O)N(C)C`, for which the inhibition is 1.54% (inactive).

Turning to `O=C(c1cccc(F)c1)N1CCCCN2[C@H](CO)[C@@H](c3ccc(-c4cncnc4)cc3)[C@H]2C1`, the inhibition is 44.2% (inactive).

Consider `C[C@@H]1CN([C@@H](C)CO)C(=O)c2cc(NS(=O)(=O)c3cn(C)cn3)ccc2O[C@@H](C)CCCCO[C@H]1CN(C)S(=O)(=O)c1cn(C)cn1`, for which the inhibition is -14.8% (inactive).

As to `C[C@H](CO)N1C[C@H](C)[C@H](CN(C)S(=O)(=O)c2ccccc2)Oc2ncc(-c3cccc(C(F)(F)F)c3)cc2C1=O`, the inhibition is 118% (active).

Consider `O=S(=O)(c1ccccc1)N1CC[C@@H]2[C@@H](CO)Nc3ccc(C#Cc4cccc(F)c4)cc3[C@@H]21`, for which the inhibition was 105% (active).

With `CC(C)(C)[S@@](=O)N1Cc2cc(C(=O)NCc3ccc4c(c3)OCO4)nc(-c3cccc(-c4ccccc4)c3)c2[C@H]1CCO`, the inhibition is 99.7% (active).

As to `C[C@@H]1CN([C@@H](C)CO)C(=O)c2cc(NC(=O)C3CCCCC3)ccc2O[C@@H](C)CCCCO[C@H]1CN(C)C(=O)CCC(F)(F)F`, the inhibition is 29.9% (inactive).

Regarding `COc1ccccc1NC(=O)N[C@H]1C=C[C@@H](CC(=O)N[C@@H](C)c2ccccc2)O[C@@H]1CO`, the inhibition was 3.52% (inactive).

Regarding `C[C@@H]1CN([C@@H](C)CO)C(=O)c2cc(NC(=O)C3CCCCC3)ccc2O[C@@H](C)CCCCO[C@H]1CN(C)Cc1ccncc1`, the inhibition was 106% (active).

As to `Cc1ccc(-c2cnc3c(c2)C(=O)N([C@@H](C)CO)C[C@@H](C)[C@H](CN(C)Cc2ccccc2F)O3)cc1`, the inhibition is 111% (active).

With `CC(=O)N1CC[C@@H]2[C@@H](CO)N(C)c3ccc(-c4ccc(C#N)cc4)cc3[C@@H]21`, the inhibition is 52.3% (inactive).

In the case of `CC(C)CC#Cc1ccc2c(c1)O[C@@H](CN(C)C(=O)c1ccccn1)[C@@H](C)CN([C@H](C)CO)S2(=O)=O`, the inhibition was 74.4% (inactive).

With `COc1ccc(NC(=O)Nc2ccc3c(c2)C(=O)N([C@H](C)CO)C[C@H](C)[C@@H](CN(C)Cc2ccc(C(=O)O)cc2)OCCCC[C@H](C)O3)cc1`, the inhibition was 51% (inactive).

Regarding `COc1ccc(-c2cnc3c(c2)C(=O)N([C@H](C)CO)C[C@H](C)[C@H](CN(C)S(=O)(=O)c2ccccc2)O3)cc1`, the inhibition is 37.7% (inactive).

As to `COc1cccc(-c2ccc3c(c2)[C@H]2[C@H](CCN2C(=O)c2ccc(F)cc2)[C@@H](CO)N3)c1`, the inhibition was 32.4% (inactive).

Regarding `O=C(Cc1ccccn1)NCC[C@H]1CC[C@@H](NS(=O)(=O)c2ccc(F)cc2)[C@H](CO)O1`, the inhibition is 13.9% (inactive).

Regarding `C[C@@H](O)C#Cc1ccc([C@H]2[C@H]3CN(C(=O)c4ccc5c(c4)OCO5)CCCCN3[C@H]2CO)cc1`, the inhibition was 26% (inactive).

Take `C[C@H](CO)N1C[C@H](C)[C@H](CN(C)C(=O)Nc2cccc3ccccc23)Oc2ncc(C#Cc3ccccc3)cc2C1=O`: the inhibition was 122% (active).

Consider `COc1ccc(NC(=O)N[C@@H]2CC[C@H](CC(=O)NC3CCC3)O[C@H]2CO)cc1`, for which the inhibition is 16% (inactive).

Turning to `COc1ccc(CN(C)C[C@@H]2OCCCC[C@H](C)Oc3ccc(NS(C)(=O)=O)cc3C(=O)N([C@@H](C)CO)C[C@H]2C)cc1`, the inhibition was 0.374% (inactive).

For `COc1cccc(C#Cc2cnc3c(c2)C(=O)N([C@@H](C)CO)C[C@H](C)[C@@H](CN(C)C(C)=O)O3)c1`, the inhibition was -12.9% (inactive).

For `CCNC(=O)Nc1ccc2c(c1)C(=O)N(C)[C@@H]1CC[C@H](CC(=O)NC3CCCCC3)O[C@H]1CO2`, the inhibition is 36% (inactive).

Consider `C[C@@H]1CN([C@@H](C)CO)C(=O)Cc2cc(NC(=O)Cc3ccccc3)ccc2O[C@@H]1CN(C)Cc1ccc(Oc2ccccc2)cc1`, for which the inhibition is 12.2% (inactive).

With `COc1cccc(NC(=O)Nc2ccc3c(c2)C(=O)N(C)[C@@H]2CC[C@@H](CC(=O)NCCc4ccccc4)O[C@H]2CO3)c1`, the inhibition was 52.2% (inactive).

On to `C[C@H](CO)N1C[C@H](C)[C@H](CN(C)C(=O)Nc2ccc3c(c2)OCO3)Oc2ncc(C#Cc3cccc(F)c3)cc2C1=O`, for which the inhibition was 100% (active).

Consider `N#C[C@@H]1[C@H](c2ccc(C#Cc3ccccc3F)cc2)[C@H](CO)N1C(=O)C1CCCCC1`, for which the inhibition was 83.3% (inactive).

Take `C[C@H](CO)N1C[C@H](C)[C@H](CN(C)Cc2ccc(Cl)c(Cl)c2)OCCCC[C@H](C)Oc2ccc(NC(=O)NC3CCCCC3)cc2C1=O`: the inhibition was 86.3% (inactive).

Turning to `CCC(=O)Nc1ccc2c(c1)C(=O)N(C)[C@@H]1CC[C@@H](CC(=O)N[C@@H](C)c3ccccc3)O[C@@H]1CO2`, the inhibition was 29.7% (inactive).

On to `C[C@H](O)C#Cc1ccc2c(c1)O[C@@H](CN(C)Cc1cccnc1)[C@H](C)CN([C@H](C)CO)S2(=O)=O`, for which the inhibition is 46.1% (inactive).

In the case of `C[C@@H]1CCCCO[C@H](CN(C)S(=O)(=O)c2ccc(F)cc2)[C@H](C)CN([C@@H](C)CO)C(=O)c2cc(NS(=O)(=O)c3ccccc3)ccc2O1`, the inhibition is 112% (active).

As for `O=C(Nc1cc(F)ccc1F)N1CCCCN2[C@H](CO)[C@@H](c3ccc(-c4cccnc4)cc3)[C@@H]2C1`, the inhibition was 69.1% (inactive).

For the compound `O=C(C1CCCC1)N1CCCCN2[C@@H](CO)[C@H](c3ccc(-c4cccc(F)c4)cc3)[C@@H]2C1`, the inhibition is 111% (active).

In the case of `CC=Cc1ccc2n(c1=O)C[C@@H]1[C@@H](CO)[C@H](C(=O)NCCc3ccccc3)N(C(C)=O)[C@H]21` (mixture of isomers), the inhibition was 28.7% (inactive).

In the case of `CCCNC(=O)C[C@H]1C[C@@H]2c3cc(NS(=O)(=O)c4cccc(OC)c4)ccc3O[C@@H]2[C@@H](CO)O1`, the inhibition is -11.6% (inactive).

`O=C(Nc1cccc(Cl)c1)N1C[C@@H]2[C@H](c3ccccc31)[C@H](CO)N2C(=O)C1CC1`: the inhibition was 45% (inactive).

As to `Cn1cnc(CCNC(=O)C[C@H]2CC[C@H]3[C@@H](COC[C@@H](O)CN3C(=O)Nc3ccc(C(F)(F)F)cc3)O2)c1`, the inhibition is 28.4% (inactive).

As to `O=C(C[C@H]1C=C[C@H](NC(=O)Nc2ccccc2F)[C@@H](CO)O1)NCc1ccc(Cl)cc1`, the inhibition was 27.5% (inactive).

In the case of `C[C@@H]1CN([C@H](C)CO)S(=O)(=O)c2ccc(C#C[C@@H](C)O)cc2O[C@@H]1CN(C)Cc1ccc(-c2ccccc2)cc1`, the inhibition is 73.7% (inactive) and 125% (active).

Turning to `C[C@@H]1CN([C@H](C)CO)C(=O)c2cc(NC(=O)Nc3ccc(F)cc3)ccc2O[C@@H](C)CCCCO[C@H]1CN(C)Cc1ccc(Cl)c(Cl)c1`, the inhibition is 102% (active).

`C[C@@H]1CN([C@H](C)CO)C(=O)c2cc(NC(=O)Nc3ccccc3)ccc2O[C@@H]1CN(C)Cc1ccc(Cl)c(Cl)c1`: the inhibition was -114% (inactive).
